These sequences were tested against ZNF721 DBD2 (Homo sapiens, UniProt Q8TF20-2 395-923) (assay: HT-SELEX; 20 mM HEPES pH 7, 140 mM KCl, 5 mM NaCl, 1 mM K2HPO4, 2 mM MgSO4, 100 uM EGTA, ZnSO4, 0.1% Tween20; room temperature, 1 h; high values mean tight binding). Settings: protein: ivt; tags: eGFP (N-terminal); dsDNA, one strand shown.
How it was run: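 Full-length or DNA-binding-domain forms of a tagged transcription factor were produced in HEK293 lysate or cell-free extract and immobilised on beads. Incubation with a randomized 40-base DNA library ran for 1 h at room temperature in HEPES/KCl low-stringency buffer with Tween20, after which bound DNA was washed, heat-eluted, PCR-amplified over successive cycles and Illumina-sequenced. Binding strength is given as the relative k-mer count in selected reads, higher for tighter binding.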

Sequence of ZNF721 DBD2 (Q8TF20 383-911): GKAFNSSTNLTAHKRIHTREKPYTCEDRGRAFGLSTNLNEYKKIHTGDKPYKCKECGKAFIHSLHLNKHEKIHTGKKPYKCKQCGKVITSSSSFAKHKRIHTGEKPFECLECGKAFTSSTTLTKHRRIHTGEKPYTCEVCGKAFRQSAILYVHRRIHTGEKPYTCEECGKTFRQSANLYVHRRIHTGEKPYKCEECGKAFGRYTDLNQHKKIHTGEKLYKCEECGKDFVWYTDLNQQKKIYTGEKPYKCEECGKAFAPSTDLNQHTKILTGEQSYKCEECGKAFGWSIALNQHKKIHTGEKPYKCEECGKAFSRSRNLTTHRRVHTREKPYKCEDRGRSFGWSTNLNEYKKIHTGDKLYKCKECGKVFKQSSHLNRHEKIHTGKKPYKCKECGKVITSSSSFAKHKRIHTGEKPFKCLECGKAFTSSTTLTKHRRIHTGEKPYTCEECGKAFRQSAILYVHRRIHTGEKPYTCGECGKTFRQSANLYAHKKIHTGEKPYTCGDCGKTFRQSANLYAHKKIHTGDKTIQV

Sequence	binding signal [relative 10-mer count]
CCCACTCCCC	0.00372
CCCCCGCCCC	0.00372
CGCCACCCCC	0.0024
CAGGGTGGGG	0.00384
CCCCCCGTCC	0.00288
CTCCCCCCGC	0.00144
CCACACACCC	0.00312
CCACCCTCCA	0.00815
CGCCCCCGCC	0.00216
GCGTACCCTA	0.0775
ACCCACCCAC	0.00887
AAAAAAGAGT	0.0674
CCCCCCTACC	0.0036
CCCACCCACC	0.00899
CACCCCCCTC	0.00479
CACCACCCCA	0.00683
CCACCGACCC	0.0036
ACCCGCCCCA	0.0012
CCCGTCCCCC	0.0018
CCTCCTCCCC	0.00527

Sequence	binding signal [relative 10-mer count]
AGCGTTTCCA	0.459
CTCCCCTCCC	0.00455
CCCCACCCCC	0.00419
AAAGCAGTAC	0.0905
GGGTGGGGGA	0.00443
CCCGACCCCA	0.0012
CACCCACACC	0.00395
CCTACCCACC	0.0101
CCCTACCACC	0.0144
CACCACCACC	0.0109
GCCCACCCCC	0.00779
CCCACCCGCC	0.00539
AGAAAAAAAG	0.035
CCCACAACCC	0.00348
CACCACACCC	0.00336
ACCCCACCCT	0.00372
CCCCGCCGCC	0.0012
ACCCACCGCC	0.00455
CCATCCCCAC	0.00372
GCACCCCCAC	0.0174
